Structures are written as SMILES. Activity calls are given as the source filed them.

One test can be described thus: FRG1 promoter luciferase signal modulators, primary screen, FRG1 inhibition for FSHD, cell-based, C2C12 myotubes, firefly/Renilla luciferase, luminescence (AID 1084). To be noted: higher = more signal, called active from +8 up or from −8 down.
Consider `C=CCN1C(=O)[C@]2(O[C@H](CCO)[C@@H]([Si](C)(C)c3ccc(OC)cc3)[C@@H]2C)c2cc(N(C=O)c3ccccc3)ccc21`, for which the z-score is -2.69 (inactive). Same read-out and setting: under `C=C(C(=O)CC[C@H](OC(C)=O)c1ccccc1OCCO)C(C)C` stands -4.37 (inactive). As for `COC(=O)[C@@]1(Cc2ccc(OC)cc2)[C@H]2c3cc(C(=O)N4CCCC4)n(Cc4nc5ccccc5[nH]4)c3C[C@H]2CN1C(=O)c1ccccc1`, the z-score is 4.38 (inactive).

On to `CC(c1ccccc1)C(O)C1C=CC2C(=O)N(c3ccccc3)C(=O)C2N1Nc1ccccc1` (centres undefined), for which the z-score was -1.41 (inactive).

`CCCC[C@H]1C[C@@H]1[C@@H]1N(P(=O)(c2ccccc2)c2ccccc2)C[C@@](O)(c2ccccc2)CC12CC2`: the z-score was 1.11 (inactive).

With `COCC(=C=CC[C@H](O)c1ccccc1OCCO)CCO`, the z-score is 0.212 (inactive). As for `O=C1C[C@@](C(=O)NCc2ccccc2)(c2ccc([N+](=O)[O-])cc2)[C@@H](c2ccc(CO)cc2)N1CC12CC3CC(CC(C3)C1)C2`, the z-score is -2.72 (inactive). On the same count and under the same terms, under `COC(=O)c1c(CC[C@@H](CO)NC(=O)N[C@H](Cc2ccccc2)Cn2cc(-c3ccccn3)nn2)oc(C(C)=O)c1C(=O)OC` stands -0.533 (inactive). On to `COC(=O)[C@]1(CCC(=O)OC(C)(C)C)N=C(c2ccc(OCCCO)cc2)O[C@@H]1c1ccccc1`, for which the z-score is -2.62 (inactive).

A further test in a line: binders of probe aFST on microarray, primary screen, stem cell growth factor project, biochemical, small-molecule microarray, fluorescence 635/667 (AID 1086).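 Also: score merges 667 nm fluorescence with signal-to-noise of each printed compound spot.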 To be noted: higher = more signal.
`CC#CC(=O)Oc1ccc(Br)cc1C=CC(=O)OCC` came in with a composite z-score of 0.375. The molecule `CCCC(=O)N(CCc1c[nH]c2ccccc12)[C@@H]1CC(C(=O)NCCO)=C[C@H](Oc2c(I)cc(CO)cc2OC)[C@H]1O` returned a composite z-score of -0.0945. `COCCOC(=O)N1C(=O)[C@@]2(c3ccccc31)[C@H](C(=O)N1CCCCCCC1)[C@H]1C(=O)O[C@H](c3ccccc3)[C@H](c3ccccc3)N1[C@@H]2c1ccc(OCCO)cc1`: the composite z-score amounted to 3.82. As for `CCOC(=O)C[C@H]1[C@H](OC(=O)c2cc3ccccc3oc2=O)[C@@H](NC(=O)CC(C)C)c2cc(OCCCO)ccc2N1C(=O)c1ccccc1`, the composite z-score was found to be 0.128.

For `O=C1OCC=C[C@H]2OC34C=CCN(CCN5CCOCC5)C(=O)[C@H]3N(CCO)C(=O)[C@@H]4[C@@H]12` (some centres undefined), the composite z-score is -0.218. Still for that read-out and setting: under `COCC(=C=CC[C@H](O)c1cccc(OCCO)c1)CCO` stands 0.235. Still for that read-out and setting: under `C#CCN1[C@H](/C=C/C2CC2)[C@H](Cc2ccccc2)OC(=O)[C@@H]1Cc1ccccc1` stands -0.0168; under `O[C@@H](Cc1ccccc1)[C@@H](/C=C/C1CC1)NCc1cccc(Cl)c1`, -0.699. On the same count and under the same terms, the value for `C=C(/C(=C/C[C@H](OC(C)=O)c1ccc(OCCO)cc1)c1cc(C(=O)OC)ccc1OC)C(C)C` was 0.388; that for `CCCC[C@@H]1C[C@H]1[C@@H](NC(=O)c1cccnc1)c1ccc(Cl)cc1` was -0.513.

With `CC(C)[C@@H](C(=O)O)n1cc(C2(O)CCCCC2)nn1`, the composite z-score amounted to 0.27. The same measure, in the same setting: the value for `CC(C)CCC[C@@H](C)[C@H]1CC[C@@]2(C)C3=C(CC[C@]12C)[C@@]1(C)CC[C@H](OC(=O)c2ccc(C(F)(F)F)nc2)C(C)(C)C1CC3` (some centres undefined) was -0.108.

For the molecule `O=C1O[C@@H](c2ccccc2)[C@@H](c2ccccc2)N2[C@@H](c3ccc(OCCO)cc3)[C@]3(C(=O)Nc4ccc(C#CC5=CCCCC5)cc43)[C@@H](C(=O)N3CCCCCCC3)[C@H]12`, the composite z-score was 3.12.

`CC(C)NC(=O)[C@@]1(Cc2ccccc2I)c2ccccc2C(=O)N(Cc2ccccc2Cl)[C@H]1c1ccc(CO)cc1` yielded a composite z-score of 0.237. Regarding `COc1ccc([Si](C)(C)[C@H]2[C@H](CCO)O[C@@]3(C(=O)N(Cc4ccccc4)c4ccc(N5CCCCC5=O)cc43)[C@@H]2C)cc1`, the composite z-score was -0.227. The same measure, in the same setting: the value for `COc1ccc([C@H]2C[C@H]3C(Br)=C[C@@]2(CO)C(=O)[C@]32CO2)cc1` was 0.0716; that for `CO[C@H]1O[C@H](CO)[C@@H](OC(=O)Nc2ccc(Oc3ccccc3)cc2)[C@H](OC(=O)Nc2ccc3c(c2)OCO3)[C@@H]1OC(=O)Nc1ccc2c(c1)OCO2` was 0.8; that for `O=C(NC1CC1)[C@@H]1c2ccccc2C(=O)N(C2Cc3ccccc3C2)[C@H]1c1ccc(CO)cc1` was 0.325. The molecule `CC(C)=CCCC(C)=CC(O)C1C=CC2C(=O)N(c3ccccc3)C(=O)C2N1Nc1ccc(C(C)C)cc1` (centres undefined) displayed a composite z-score of 1.07. The same measure, in the same setting: under `C=CC[C@]1(C(N)=O)N=C(c2ccc(OCCCO)cc2)O[C@H]1c1ccccc1` stands -0.0521. `COc1cc2c(cc1O)C(c1cccs1)N(Cc1cccc(OC(F)(F)F)c1)CC2` (centres undefined) had a composite z-score of -0.146. `C=C(CCCC)C(=O)CC[C@@H](OC(C)=O)c1ccc(CO)o1` had a composite z-score of 0.911. On the same count and under the same terms, the value for `O=C(CS)NCCCCCNC(=O)[C@H]1C[C@H]2C(=O)NCC(=O)N2[C@H]1c1ccc(O)cc1` was -0.753; that for `COC(=O)[C@H](Cc1ccccc1)N[C@H](/C=C/C1CC1)[C@@H](O)Cc1ccccc1` was -0.474. Still for that read-out and setting: the value for `C=C(CCCC)C(=O)CC[C@H](OC(=O)c1cccnc1)c1ccc(OCCO)cc1` was -0.0065. On the same count and under the same terms, the value for `O=C1O[C@@H](c2ccccc2)[C@@H](c2ccccc2)N2[C@@H](c3ccccc3OCCO)[C@]3(C(=O)Nc4ccc(C#CC5(O)CCCCCC5)cc43)[C@@H](C(=O)N3CCN(c4ncccn4)CC3)[C@H]12` was -0.0815. In turn, `C=CCN1C(=O)[C@]2(O[C@H](CCO)[C@@H]([Si](C)(C)c3ccc(OC)cc3)[C@@H]2C)c2cc(N(C=O)c3ccccc3)ccc21` returned a composite z-score of 0.359.

Molecule `C=C(C(=O)CC[C@H](OC(C)=O)c1ccccc1OCCO)C(C)C` showed a composite z-score of -0.327. Still for that read-out and setting: the value for `COC(=O)[C@@]1(Cc2ccc(OC)cc2)[C@H]2c3cc(C(=O)N4CCCC4)n(Cc4nc5ccccc5[nH]4)c3C[C@H]2CN1C(=O)c1ccccc1` was 1.65. Same read-out and setting: the value for `CC(c1ccccc1)C(O)C1C=CC2C(=O)N(c3ccccc3)C(=O)C2N1Nc1ccccc1` (centres undefined) was 1.38; that for `CCCC[C@H]1C[C@@H]1[C@@H]1N(P(=O)(c2ccccc2)c2ccccc2)C[C@@](O)(c2ccccc2)CC12CC2` was 1.39. The same measure, in the same setting: under `COCC(=C=CC[C@H](O)c1ccccc1OCCO)CCO` stands -0.0019; under `O=C1C[C@@](C(=O)NCc2ccccc2)(c2ccc([N+](=O)[O-])cc2)[C@@H](c2ccc(CO)cc2)N1CC12CC3CC(CC(C3)C1)C2`, 0.282; under `COC(=O)c1c(CC[C@@H](CO)NC(=O)N[C@H](Cc2ccccc2)Cn2cc(-c3ccccn3)nn2)oc(C(C)=O)c1C(=O)OC`, -0.217.

The molecule `COC(=O)[C@]1(CCC(=O)OC(C)(C)C)N=C(c2ccc(OCCCO)cc2)O[C@@H]1c1ccccc1` gave a composite z-score of -0.159.

The record behind these values is PubChem BioAssay.
